Screens from PubChem BioAssay.
Sampled rows, rich in hits. Any-hit rate of the full collection: about 17%.
HT1080NT lethal: kills 2HG-producing HT-1080-NT fibrosarcoma cells. HT-1080-NT fibrosarcoma viability, CellTiter-Glo ATP luminescence, 48 h. Potency, µM (top dose mostly 46.1 µM), for inactives: at the top dose activity, negative = less viability, actives largely listed as cytotoxic. hit rate 1.6% among 360,000. AID 686970;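 further: NT is the 2HG producing partner of a matched IDH1 knockdown line; 0% = DMSO-treated cells and -100% = media-only wells without cells; nearly all actives have a fitted effect of over 55% in size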
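750 cells/well, RPMI + 5% FBS; 2 h settle, compound pin-transfer, 48 h at 37 degrees C. CellTiter-Glo 10 min RT, luminescence. Normalized to DMSO and media-only wells.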
TGFb inhibitor: inhibitors of TGF-b signaling; hit rate 1.2% among 410,000; HepG2 CAGA-GFP TGF-b/SMAD3 reporter, GFP fluorescence, 18 h; TGF-beta stimulated, 500 pg/mL final; Potency, µM (top dose mostly 46.1 µM), for the others: top-dose activity, negative = inhibition, actives largely listed as inhibitors; AID 588855; further: on the % scale 0 is the no-effect control and ±100 the full control effect; nearly all actives have a fitted effect of over 65% in size
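Inhibition of TGF-beta-driven CAGA-GFP reporter expression in HEPG2 cells is measured by cellular GFP fluorescence after 18 h stimulation with 500 pg/mL recombinant TGF-beta in 1% FBS medium at 37 degrees C.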
HepG2 tox: counter-screen for TGF-b inhibitors: cytotoxicity in HepG2 cells | AID 588856 | Potency, µM (highest dose often 46.1 µM), for the others: top-dose activity change, negative = cytotoxicity, hits mostly cytotoxic | hit rate 0.76% among 410,000 | HepG2 CAGA-GFP viability, ATP luminescence, 18 h
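HepG2 CAGA-GFP cells (1000/well, DMEM with 1% FBS) received compound, then TGF-beta at 500 pg/mL final, and were incubated 18 hours at 37 degrees C. Viability was read by CellTiter-Glo luminescence. Media-only wells were set as complete cell-killing and DMSO as no toxicity.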
DT40 TDP1 CPT: growth inhibition of DT40 Tdp1-/-;hTDP1 cells with camptothecin (screen for TDP1 inhibitors); Potency, µM (highest dose often 46.2 µM), for the others: top-dose activity change, negative = growth inhibition, usual class: inhibitors; hit rate 12% among 420,000; chicken DT40 Tdp1-/-;hTDP1 cells + 20 nM CPT, ATP luminescence, 48 h; further: on the % scale 0 is the no-effect control and ±100 the full control effect; nearly all actives have a fitted effect of over 55% in size
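Chicken DT40 Tdp1-/- cells stably complemented with human TDP1 were seeded at 400 cells/well in medium containing 20 nM camptothecin, exposed to pin-transferred compounds, and grown at 37 °C for at least 48 hr. Viability was read as ATP luminescence.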
HT1080 IDH1KD tx: kills HT-1080 cells with IDH1 knockdown; HT-1080 IDH1 knockdown viability, ATP luminescence, 48 h; Potency, µM (top dose mostly 46.1 µM), for the others: at the top dose activity, negative = toxicity, actives largely listed as cytotoxic; hit rate 2% among 360,000; AID 686971;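 further: 0% = DMSO wells and -100% = cell-free medium wells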
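IDH1KD HT-1080 cells, 750/well, RPMI + 5% FBS; compound pinned after 2 h settling; 48 h, 37 °C; CellTiter-Glo luminescence; % activity normalised to DMSO and no-cell wells; curves fitted, classed by r2 and efficacy.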
TDP1 cell noCPT: qHTS for Inhibitors of human tyrosyl-DNA phosphodiesterase 1 (TDP1): qHTS in cells in absence of CPT; Potency, µM (highest dose often 46.2 µM), for inactives: at the highest dose activity change, negative = growth inhibition, actives largely listed as inhibitors; DT40 Tdp1-/- hTDP1 cells, no CPT, ATP luminescence, 48 h; hit rate 15% among 420,000; further: on the % scale 0 is the no-effect control and ±100 the full control effect; nearly all actives have a fitted effect of over 55% in size
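Growth of hTDP1-complemented DT40 Tdp1-knockout cells is measured by ATP luminescence after at least 48 hr compound exposure at 37 °C, with DMSO substituting for the 20 nM CPT used in the parallel screen.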
* marks the source's active call; other numbers are inactive results. The call rests on the fitted dose curve; in most records, active means well fitted curve in the direction sought with a large enough effect; inconclusive means small, poorly fitted or top-dose-only effect, or another doubt; inactive means no such curve, though single readings can be large; an effect the other way counts as inactive or inconclusive. Potency means the concentration at half of the fitted maximal effect.

For Cc1ccc2c(c1)cc1c(=O)n(Cc3ccccc3Cl)nc(C)n12 the results were TGFb inhibitor -12%, HepG2 tox -2%, DT40 TDP1 CPT 1% and TDP1 cell noCPT -1%.
`COc1ccccc1/C=C/c1onc(C)c1S(=O)(=O)N1CCC(C(=O)N2CCC(C)CC2)CC1` gave TGFb inhibitor inconclusive, HepG2 tox 4%, DT40 TDP1 CPT 21µM* and TDP1 cell noCPT 16µM*.
CC1=NN(C(=O)Cc2ccc([N+](=O)[O-])cc2)C(O)(c2cccnc2)C1 (stereo unspecified) was read as HT1080NT lethal inconclusive, TGFb inhibitor -1%, HepG2 tox -48%, DT40 TDP1 CPT 18µM*, HT1080 IDH1KD tx inconclusive and TDP1 cell noCPT inconclusive.
Screening Cc1ccc(NC(=O)C2CCN(S(=O)(=O)c3ccc4c(c3)C(C)(C)C(=O)N4C)CC2)c(C)c1 returned HT1080NT lethal -3%, TGFb inhibitor -7%, HepG2 tox -6%, DT40 TDP1 CPT inconclusive, HT1080 IDH1KD tx 0% and TDP1 cell noCPT -28%.
For CCOC(=O)Cn1c(=O)oc2cc(S(=O)(=O)N(C)c3cccc(C)c3)ccc21 the results were HT1080NT lethal -6%, TGFb inhibitor 1%, HepG2 tox 13%, DT40 TDP1 CPT -18%, HT1080 IDH1KD tx 0% and TDP1 cell noCPT -19%.
For CSc1ncccc1C(=O)OCc1nc2ccsc2c(=O)[nH]1 the results were HT1080NT lethal 2%, TGFb inhibitor -12%, HepG2 tox 4%, DT40 TDP1 CPT -23%, HT1080 IDH1KD tx 8% and TDP1 cell noCPT -18%.
For COCCN(C(=O)Cc1ccc(S(=O)(=O)N2CCOCC2)s1)c1c(N)n(CC(C)C)c(=O)[nH]c1=O the results were HT1080NT lethal 11%, TGFb inhibitor -22%, HepG2 tox -7%, DT40 TDP1 CPT 7%, HT1080 IDH1KD tx 28% and TDP1 cell noCPT 1%.
COc1ccc(Br)cc1C1C2C=CCCC2(C)C(=O)N1Cc1ccccc1 (stereo unspecified) was read as TGFb inhibitor inconclusive and HepG2 tox -29%.
For COc1ccc(Cl)cc1NC(=O)CN(C)C(=O)c1ccc(OCc2ccccc2)c(OC)c1 the results were HT1080NT lethal -13%, TGFb inhibitor inconclusive, HepG2 tox -33%, DT40 TDP1 CPT inconclusive, HT1080 IDH1KD tx -23% and TDP1 cell noCPT 23µM*.
`CCc1nc2ccc(C(=O)NCc3ccc4c(c3)OCO4)cn2c1N(CCC(C)C)CCN(C)C` gave HT1080NT lethal 21µM*, TGFb inhibitor inconclusive, HepG2 tox -36%, DT40 TDP1 CPT 21µM*, HT1080 IDH1KD tx inconclusive and TDP1 cell noCPT inconclusive.
CCC(CC)CN1C(N(C)C)=NC[C@@H]1CC(C)C was read as HT1080NT lethal 1%, TGFb inhibitor -7%, HepG2 tox -7%, DT40 TDP1 CPT 16µM*, HT1080 IDH1KD tx -1% and TDP1 cell noCPT 18µM*.
CCCCCCCCCCCCC(=O)N1CCCC[C@H]1CNC(=O)[C@@H](N)CCCCN was read as DT40 TDP1 CPT 13µM* and TDP1 cell noCPT 21µM*.
O=S(=O)(Nc1ccc(F)c(C(F)(F)F)c1)c1ccc(N2CCCCS2(=O)=O)cc1 was read as TGFb inhibitor 10µM*, HepG2 tox -25%, DT40 TDP1 CPT 21µM* and TDP1 cell noCPT 12µM*.
`CCOc1ccc2nc(NS(=O)(=O)c3cccs3)sc2c1` gave HT1080NT lethal 15%, TGFb inhibitor -8%, HepG2 tox -14%, DT40 TDP1 CPT 3%, HT1080 IDH1KD tx 4% and TDP1 cell noCPT -15%.
`COc1ccc(Cn2c(-c3ccco3)nc3oc4cc(OC)ccc4c(=O)c3c2=O)cc1` gave HT1080NT lethal 14%, TGFb inhibitor 1%, HepG2 tox -8%, DT40 TDP1 CPT inconclusive, HT1080 IDH1KD tx 13% and TDP1 cell noCPT 16µM*.
`CCCCCCCOC(=O)C[N+](C)(C)CCOC1CC2CCC1(C)C2(C)C` (stereo unspecified) gave HT1080NT lethal 8.2µM*, TGFb inhibitor inconclusive, HepG2 tox 18µM*, DT40 TDP1 CPT 1.5µM*, HT1080 IDH1KD tx 18µM* and TDP1 cell noCPT 1.6µM*.
For CC1(C(=O)N2CC3(CC(c4cccc(NC(=O)COc5ccc(Cl)cc5)c4)=NO3)C[C@@H]2C(N)=O)CC1 (stereo partly specified) the results were HT1080NT lethal 1%, TGFb inhibitor inconclusive, HepG2 tox -7%, DT40 TDP1 CPT 13µM*, HT1080 IDH1KD tx 2% and TDP1 cell noCPT 15µM*.
`O=C(Nc1nonc1NC(=O)c1cccs1)c1cccs1` gave HT1080NT lethal -19%, TGFb inhibitor inconclusive, HepG2 tox -17%, DT40 TDP1 CPT 26µM*, HT1080 IDH1KD tx -21% and TDP1 cell noCPT 23µM*.
Screening CC(=O)N1CCC2(CCCN(Cc3cc(C(F)(F)F)cc(C(F)(F)F)c3)C2)CC1 returned DT40 TDP1 CPT -22% and TDP1 cell noCPT inconclusive.
For COC(=O)C1CN(S(=O)(=O)c2ccccc2)CCN1S(=O)(=O)c1ccccc1 (stereo unspecified) the results were HT1080NT lethal 8%, TGFb inhibitor 5%, HepG2 tox -21%, DT40 TDP1 CPT -7%, HT1080 IDH1KD tx 16% and TDP1 cell noCPT -20%.
`COc1cccc(CNC(=O)C2Cc3ccccc3CN2C(C)=O)c1` (stereo unspecified) gave HT1080NT lethal 8%, TGFb inhibitor 7%, HepG2 tox 1%, DT40 TDP1 CPT inconclusive, HT1080 IDH1KD tx 7% and TDP1 cell noCPT -28%.
Screening Cc1ccc2c(c1)cc(CN(CCc1ccccc1)C(=O)N1CCOCC1)c1nnnn12 returned HT1080NT lethal -3%, TGFb inhibitor 0%, HepG2 tox -29%, DT40 TDP1 CPT -21%, HT1080 IDH1KD tx -3% and TDP1 cell noCPT inconclusive.
Screening Cc1cc(C)c2c(-n3cccc3)c(C(=O)NCc3cccc(F)c3)sc2n1 returned TGFb inhibitor 2%, HepG2 tox 0%, DT40 TDP1 CPT -2% and TDP1 cell noCPT -27%.
`Nc1cccc(C(=O)N/N=C/c2ccsc2)c1` gave HT1080NT lethal 4%, TGFb inhibitor 5%, HepG2 tox -48%, DT40 TDP1 CPT -25%, HT1080 IDH1KD tx 4% and TDP1 cell noCPT -16%.
Screening Cc1cc(NC(=O)CSc2ccc(-c3nc4cc(C)c(C)cc4[nH]3)cn2)no1 returned HT1080NT lethal -22%, TGFb inhibitor 3%, HepG2 tox -18%, DT40 TDP1 CPT inconclusive, HT1080 IDH1KD tx inconclusive and TDP1 cell noCPT inconclusive.
